A short description of assay [1]: qHTS assay to test for compound auto fluorescence at 535 nm (green) in HEK293 cells (AID 720680). In general terms: In qHTS, concentration-response curves come from the screen itself.
Assay [2] in a line: qHTS assay to test for compound auto fluorescence at 460 nm (blue) in HEK293 cell free culture (AID 720681). Put shortly: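 Compounds were added to cell-free DMEM with 10% FBS and fluorescence read directly. The blue channel used 405 nm excitation and 460 nm emission, with triamterene as the reference fluorophore.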
Assay [3] is described as follows: qHTS assay to test for compound auto fluorescence at 535 nm (green) in HEK293 cell free culture (AID 720682). In outline: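 Cell-free medium (DMEM, 10% FBS) receives compound or DMSO by pintool. Plate read directly at Ex 485/Em 535 nm. Signal converted to fluorescein equivalency.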
A short description of assay [4]: qHTS assay to test for compound auto fluorescence at 590 nm (red) in HEK293 cell free culture (AID 720683). Put shortly: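 Cell-free wells of DMEM with 10% FBS received compound, and intrinsic fluorescence was read at excitation/emission 540/590 nm. Values expressed as equivalence to Rose Bengal sodium.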
Assay [5] is described as follows: qHTS assay to test for compound auto fluorescence at 590 nm (red) in HepG2 cell free culture (AID 720684). In outline: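 Compound was pinned into wells holding MEM with 10% FBS and no cells, and red fluorescence was read at Ex/Em 540/590 nm. Signal is expressed as auto fluorescence equivalency relative to Rose Bengal sodium.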
A short description of assay [6]: qHTS assay to test for compound auto fluorescence at 535 nm (green) in HepG2 cell free culture (AID 720686).
A short description of assay [7]: qHTS assay to test for compound auto fluorescence at 460 nm (blue) in HepG2 cells (AID 720687). In outline: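 HepG2 cells in MEM with 10% FBS, attached overnight at 37 C, were exposed to compound or DMSO for 1 hr at 37 C, 5% CO2. Blue fluorescence was read at 405/460 nm, with triamterene as reference fluorophore.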
Assay [8] has as its target Glucocorticoid receptor (Homo sapiens) (UniProt P04150). In words: qHTS assay to identify small molecule agonists of the glucocorticoid receptor (GR) signaling pathway (AID 720691; active = well fitted activation curve with a large enough effect in the signal ratio in the repeat runs, not every such curve was filed as active; the % refers to the signal ratio). In outline:
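Reporter read-out: fluorescence intensity following 2 h room-temperature LiveBLAzer B/G FRET substrate loading. Prior step: GR-bla HeLa cells held 4 h, then treated 18 h at 37 C.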

Assay [9] has the same target. In words: qHTS assay to identify small molecule antagonists of the glucocorticoid receptor (GR) signaling pathway (AID 720692; active = well fitted inhibition curve with a large enough effect in the signal ratio in the repeat runs, not every such curve was filed as active; the % refers to the signal ratio). Put shortly:
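Dexamethasone (5 nM final) stimulated a stably integrated GRE-beta-lactamase reporter in HeLa cells during 18 h co-incubation with compounds; signal was quantified as fluorescence intensity of B/G FRET substrate after 2 h.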

Assay [10] in a line: qHTS assay to identify small molecule antagonists of the glucocorticoid receptor (GR) signaling pathway - cell viability counter screen (AID 720693). Also: nearly all actives have a fitted effect of over 55% in size. Also: potency is read from the fitted curve at half-maximal effect.
The nature of assay [11]: qHTS assay for identifying genotoxic compounds that show differential cytotoxicity against isogenic chicken DT40 cell lines with known DNA damage response pathways - wild type cell line (AID 743012). Also: nearly all actives have a fitted effect of over 60% in size. Also: potency is read from the fitted curve at half-maximal effect. In outline:
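Using parental DT40 (300 cells/well), compounds delivered in DMSO incubate 40 h at 37 C/5% CO2. CellTiter-Glo reagent then stands 30 min at room temperature, and luminescence gives cell viability.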

A short description of assay [12]: qHTS assay for identifying genotoxic compounds that show differential cytotoxicity against isogenic chicken DT40 cell lines with known DNA damage response pathways - Rad54/Ku70 mutant cell line (AID 743015). Also: nearly all actives have a fitted effect of over 60% in size. Also: potency is read from the fitted curve at half-maximal effect.
The nature of assay [13]: qHTS assay to identify small molecule antagonists of the androgen receptor (AR) signaling pathway - cell viability counter screen (AID 743033; also: nearly all actives have a fitted effect of over 45% in size; also: potency is read from the fitted curve at half-maximal effect).
The nature of assay [14]: qHTS assay to identify small molecule antagonists of the androgen receptor (AR) signaling pathway using the MDA cell line - cell viability counter screen (AID 743041; also: nearly all actives have a fitted effect of over 45% in size). Put shortly: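 MDA-kb2 AR-luc cells (MMTV-luciferase, AR/GR responsive) treated with compounds plus R1881 agonist for 16 h at 37C. CellTiter-Fluor added at 15.5 h; fluorescence read after 30 min in the same wells.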

Assay [15] in a line: qHTS assay to identify small molecule antagonists of the thyroid receptor (TR) signaling pathway - cell viability counter screen (AID 743064). Also: nearly all actives have a fitted effect of over 50% in size. Also: potency is read from the fitted curve at half-maximal effect. Put shortly:
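GH3.TRE-Luc cells, 4 h pre-plating; cpd + T3 1 nM final; 37 °C 23.5 h; CellTiter-Fluor 30 min; fluorescence read.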

A short description of assay [16]: qHTS assay for identifying genotoxic compounds that show differential cytotoxicity against isogenic chicken DT40 cell lines with known DNA damage response pathways - Rev3 mutant cell line (AID 743014). Also: nearly all actives have a fitted effect of over 55% in size. Also: potency is read from the fitted curve at half-maximal effect.
Assay [17] concerns the target Androgen receptor (Homo sapiens) (UniProt P10275). Kind of assay: qHTS assay to identify small molecule agonists of the androgen receptor (AR) signaling pathway (AID 743036; active = well fitted activation curve with a large enough effect in the signal ratio in the repeat runs, with a control signal flat, not every such curve was filed as active; the % refers to the signal ratio). Put shortly: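 AR-bla HEK293 cells, 2,000/well; 4 h preincubation 37C/5% CO2; compound (DMSO) 16 h at 37C; LiveBLAzer B/G FRET substrate 2 h RT; fluorescence intensity read-out.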
Assay [18] has the same target. Kind of assay: qHTS assay to identify small molecule antagonists of the androgen receptor (AR) signaling pathway using the MDA cell line (AID 743042; also: nearly all actives have a fitted effect of over 55% in size). Put shortly:
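MDA-kb2 breast carcinoma cells carrying MMTV-luciferase (AR/GR responsive) were co-treated with compounds and the agonist R1881 for 16 h at 37C. Inhibition read as ONE-Glo luminescence; CellTiter-Fluor fluorescence measured in parallel for cytotoxicity.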

The nature of assay [19]: qHTS assay to identify small molecule antagonists of the thyroid receptor (TR) signaling pathway (AID 743065). Also: nearly all actives have a fitted effect of over 55% in size. Also: potency is read from the fitted curve at half-maximal effect. Put shortly: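 GH3.TRE-Luc rat pituitary cells (two TREs driving luciferase) were dosed with compound, then stimulated with 1 nM T3 (final) for 23.5 h at 37 C. ONE-Glo luminescence was the read-out, with CellTiter-Fluor fluorescence as the cytotoxicity counter-screen.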

Assay [20] in a line: qHTS assay to test for compound auto fluorescence at 460 nm (blue) in HepG2 cell free culture (AID 720685). Put shortly:
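Compound (23 nL) or DMSO pinned into cell-free MEM with 10% FBS; blue fluorescence read at 405/460 nm excitation/emission, expressed as auto-fluorescence equivalency to triamterene.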

Several values for one entry are separate records, joined by “and”; a condition that tells them apart may be missing. Equal values may be shown once. Values without a mark were called inactive. Results filed as inconclusive are left out. Activity calls are given as the source filed them. Unless noted, calls follow the shape of the dose curve; as a rule, active = well fitted curve in the direction sought with a large enough effect in the repeat runs; inconclusive = weak or mixed curves; inactive = no such curve, though single readings can be large; an effect the other way counts as inactive or inconclusive.
% is scaled to controls: 0 for no effect and ±100 for the full control effect.

Chain of Androgen receptor (Homo sapiens) (P10275 whole entry, looked up): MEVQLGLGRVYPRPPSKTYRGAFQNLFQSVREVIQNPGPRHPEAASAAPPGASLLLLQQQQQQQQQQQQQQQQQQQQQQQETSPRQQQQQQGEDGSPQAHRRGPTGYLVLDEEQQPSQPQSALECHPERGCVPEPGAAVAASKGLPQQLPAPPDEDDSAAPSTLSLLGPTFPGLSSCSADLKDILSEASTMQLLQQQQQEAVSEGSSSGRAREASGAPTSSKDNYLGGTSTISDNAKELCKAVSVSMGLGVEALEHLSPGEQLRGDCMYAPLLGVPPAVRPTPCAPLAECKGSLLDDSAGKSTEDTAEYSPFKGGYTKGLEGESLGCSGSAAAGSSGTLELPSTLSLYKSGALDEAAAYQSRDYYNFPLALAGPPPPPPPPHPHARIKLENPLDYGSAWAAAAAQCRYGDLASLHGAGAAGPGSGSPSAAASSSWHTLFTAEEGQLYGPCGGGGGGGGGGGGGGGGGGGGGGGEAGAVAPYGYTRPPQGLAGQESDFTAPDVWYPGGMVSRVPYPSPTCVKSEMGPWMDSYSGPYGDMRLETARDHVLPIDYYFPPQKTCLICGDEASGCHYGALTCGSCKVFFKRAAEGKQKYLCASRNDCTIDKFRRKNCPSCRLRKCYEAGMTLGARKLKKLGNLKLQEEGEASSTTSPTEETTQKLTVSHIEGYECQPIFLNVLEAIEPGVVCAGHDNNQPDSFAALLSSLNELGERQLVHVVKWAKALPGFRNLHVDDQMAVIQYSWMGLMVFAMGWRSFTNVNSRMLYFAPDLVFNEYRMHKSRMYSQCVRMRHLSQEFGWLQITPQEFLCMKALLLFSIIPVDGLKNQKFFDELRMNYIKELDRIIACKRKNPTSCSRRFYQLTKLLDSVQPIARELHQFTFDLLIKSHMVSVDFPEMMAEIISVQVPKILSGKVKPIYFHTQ
Chain of Glucocorticoid receptor (Homo sapiens) (P04150 whole entry, looked up): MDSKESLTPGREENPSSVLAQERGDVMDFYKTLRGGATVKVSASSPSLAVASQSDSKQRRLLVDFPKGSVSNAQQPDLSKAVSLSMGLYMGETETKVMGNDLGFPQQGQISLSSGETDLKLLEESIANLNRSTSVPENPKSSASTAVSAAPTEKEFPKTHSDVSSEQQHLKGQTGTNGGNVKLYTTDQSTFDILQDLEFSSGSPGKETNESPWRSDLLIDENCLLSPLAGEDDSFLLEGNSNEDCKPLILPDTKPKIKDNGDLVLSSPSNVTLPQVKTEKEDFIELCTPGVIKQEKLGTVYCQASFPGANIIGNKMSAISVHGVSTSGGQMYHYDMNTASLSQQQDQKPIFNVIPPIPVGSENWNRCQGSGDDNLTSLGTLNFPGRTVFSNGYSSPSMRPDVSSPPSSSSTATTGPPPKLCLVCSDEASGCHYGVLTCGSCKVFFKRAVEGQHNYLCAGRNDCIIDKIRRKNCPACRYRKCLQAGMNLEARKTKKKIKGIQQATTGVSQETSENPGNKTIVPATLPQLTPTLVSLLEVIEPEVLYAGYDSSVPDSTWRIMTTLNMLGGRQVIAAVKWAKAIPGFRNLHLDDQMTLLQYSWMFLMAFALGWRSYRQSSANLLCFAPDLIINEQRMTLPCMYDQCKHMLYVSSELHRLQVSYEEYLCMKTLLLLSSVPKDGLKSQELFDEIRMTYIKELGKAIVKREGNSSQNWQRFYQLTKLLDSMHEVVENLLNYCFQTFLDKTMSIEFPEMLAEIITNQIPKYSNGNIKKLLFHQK

Turning to `Cc1c(C(N)=O)cc([N+](=O)[O-])cc1[N+](=O)[O-]`, the Potency entry in assay [1], in assay [3], in assay [4], in assay [5], in [6] and in assay [8] was “inactive” each time. Besides, the Potency entry in [9], in [10], in assay [11], in assay [12], in assay [13] and in assay [14] was “inactive” each time. Further, the Potency result in assay [15] was “inactive”. Besides, the result in assay [2] and in assay [7] was inactive.

On to `CCC(C)OC(=O)c1ccc(O)cc1` (centres undefined), for which the Potency result in [1], in [3], in assay [4], in [5], in assay [6] and in assay [8] was “inactive” in each case. Further, the Potency entry in assay [9], in assay [10], in assay [16], in [13], in assay [14] and in assay [15] was “inactive” throughout. Besides, the molecule was classed as inactive in assay [2] and in [7].

For the molecule `Cc1ccc2c(n1)Oc1ccc(C(C)C(=O)OCC(=O)N(C)C)cc1C2` (centres undefined), the Potency entry in assay [1], in assay [3], in assay [4], in [5], in assay [6] and in assay [8] was “inactive” throughout. Besides, the Potency result in [9], in assay [10], in assay [16], in [12], in assay [13] and in assay [14] was “inactive” in each case. The Potency entry in assay [18], in [15] and in assay [19] was “inactive” throughout. Besides, the molecule was classed as inactive in assay [2], in assay [7] and in [17]. In addition, the Potency in assay [11] is 26.6 µM (active).

Regarding `O=[N+]([O-])c1ccc2c(c1)Cc1ccccc1-2`, the Potency entry in [1], in assay [3], in assay [4], in [5], in assay [6] and in assay [8] was “inactive” in each case. The Potency entry in assay [10], in assay [11], in assay [12], in assay [13] and in assay [14] was “inactive” throughout. Further, the result in [2] and in assay [7] was inactive.

Turning to `CN(C)CCC=C1c2ccccc2CCc2ccccc21`, the Potency entry in assay [1], in [3], in assay [4], in [5], in assay [6] and in assay [8] was “inactive” throughout. Moreover, the Potency entry in [10] and in assay [13] was “inactive” throughout. Also, the call in assay [2] and in [7] was inactive. For the same molecule, the Potency was 9.44 µM (active) and 54.5 µM (active) in [11]; 13.3 µM (active) and 54.5 µM (active) in assay [12]; 23.7 µM (active) and 5.45 µM (active) and 24.3 µM (active) in [15]; 26.6 µM (active) and 24.3 µM (active) and 21.7 µM (active) in assay [19].

Consider `O=C(Nc1ccc([N+](=O)[O-])cc1Cl)c1cc(Cl)ccc1O`, for which the Potency result in assay [1], in [3], in assay [4], in assay [5], in assay [6] and in assay [8] was “inactive” throughout. Also, the molecule was classed as inactive in assay [2] and in [7]. Besides, the Potency in [10] was 0.275 µM (active); in assay [11], 422 nM (active) and 770 nM (active); in assay [16], 473 nM (active) and 686 nM (active); in assay [12], 473 nM (active) and 611 nM (active); in [13], 1.51 µM (active) and 436 nM (active).

Take `CN(C)c1nc(N(C)C)nc(N(C)C)n1`: in assay [1], the fluorescence, % of fluorescein was 0.0818% [at 18.6 µM] and -0.032% [at 3.72 µM]. For the same molecule, the fluorescence, % of fluorescent control is 0.0543% [at 18.6 µM] and 0.0026% [at 3.72 µM] in assay [2]; -0.0465% [at 18.6 µM] and -0.254% [at 3.72 µM] in assay [4]; 0.0368% [at 18.6 µM] and -0.0793% [at 3.72 µM] in assay [20]; 0.0942% [at 18.6 µM] and -0.004% [at 3.72 µM] in assay [7]. Further, the fluorescence, % of Rose Bengal in assay [5] is 0.0258% [at 18.6 µM] and 0.364% [at 3.72 µM]. Further, the fluorescence, % of fluorescein control in assay [6] is -0.0261% [at 18.6 µM] and -0.0181% [at 3.72 µM]. The Potency result in [8], in [9], in assay [10], in assay [11], in assay [13] and in [14] was “inactive” each time. The Potency entry in assay [15] was “inactive”. Moreover, the activity change, negative = cytotoxicity in assay [12] is 0.358% [at 8.55 µM].

Take `O=C1c2cccc(O)c2C(=O)c2c(O)cccc21`: the Potency result in assay [1], in [3], in assay [4], in assay [5], in assay [6] and in assay [10] was “inactive” throughout. The Potency entry in [11], in [16], in assay [12], in assay [13], in assay [14] and in [15] was “inactive” in each case. Moreover, the outcome in assay [2] and in assay [7] was inactive.

`Cc1ncc[nH]1`: the Potency result in assay [1], in assay [3], in [4], in assay [5], in assay [6] and in assay [8] was “inactive” in each case. For the same molecule, the Potency result in [9], in assay [10], in assay [11], in assay [16], in [12] and in assay [13] was “inactive” throughout. In addition, the Potency result in assay [14], in [15] and in assay [19] was “inactive” in each case. Moreover, the molecule was called inactive in [2] and in assay [7].

Source of the values: PubChem BioAssay (Tox21).
